Screens as filed in PubChem.
The sample as a whole holds a higher share of hits than the screen did.
HttQ103 aggreg: mutant huntingtin aggregation inhibition. PC12 HttQ103-GFP aggregates, Acumen cytometry, 40 h. Potency, µM (doses to about 46.1 µM), inactives show at the top dose activity change, negative = inhibition, usual class: inhibitors. actives 1.1% (n = 220,000); note: potency is the fitted concentration of half-maximal effect; % is set by controls: 0 for no effect and ±100 for the full control effect; nearly all actives have a fitted effect of over 60% in size
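Aggregates are detected as GFP objects 1–25 µm with signal 6 STDEV over background in lysates of induced PC12 cells. These carry Huntingtin exon 1 with 103 glutamines fused to GFP under an ecdysone promoter; compounds titrated.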
HTT ATP protect: protects HTT-Q103 PC12 cells, measured by ATP | PC12 HTT-Q103 induced, cytoprotection, ATP luminescence, 40 h | Potency, µM (doses to about 56.4 µM), without a hit: cytoprotection (ATP increase), most hits filed as activators | actives 0.14% (n = 230,000) | AID 1471; note: potency is the fitted concentration of half-maximal effect; % of control where 0% means no effect; nearly all actives have a fitted effect of over 45% in size
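PC12 cells stably carrying ecdysone-inducible Htt exon 1 (Q103)–GFP were induced with 100 nM tebufenozide (final) alongside library compounds in a dose series. Cytoprotection was scored as retained ATP by ATPlite luminescence.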
PNC assembly inh: perinucleolar compartment assembly inhibition; PC3M PTB-GFP, PNC prevalence imaging, 16 h; hits give low values; activity change (PNC), negative = inhibition, % at 10 µM; actives 3.1% (n = 140,000);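 active = readout at or below -70, meaning at least 70% loss of cells showing the perinucleolar compartment, a nuclear body marking cancer cells; inconclusive = readout between -30 and a set limit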;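 note: plate controls were DMSO wells for no effect and camptothecin positive control wells for full effect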
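Compounds are pinned in duplicate onto adhered PC3M cells stably expressing GFP-tagged PTB and incubated 16 h at 37 C. Cells are then fixed, nuclei stained with Hoechst, and PNC-positive cells counted.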
The depositor's hits bear a star; [ ] = another dose, or the depositor's remark. Unless noted, calls come from the whole dose curve; as a rule, active = well fitted curve in the direction sought with a large enough effect; inconclusive = small, poorly fitted or top-dose-only effect, or another doubt; inactive = no such curve, though single readings can be large; an effect the other way counts as inactive or inconclusive.

How did c1ccc(CC2CCCNC2)cc1 (centres undefined) do in these assays?
HttQ103 aggreg: 5%[9.22 µM]; HTT ATP protect: 7%[10 µM]

How did O=C(CSc1nc(-c2ccc(Cl)cc2)cs1)Nc1cccc([N+](=O)[O-])c1 do in these assays?
HttQ103 aggreg: -5%; HTT ATP protect: 18%[10 µM]; PNC assembly inh: -3

What do the screens show for `CC1CCC/C(=N/NC(=O)c2ccccc2-n2cccc2)C1` (centres undefined)?
HttQ103 aggreg: 4%; PNC assembly inh: -109*

What do the screens show for `O=C(Nc1cccnc1)c1ccc(-c2ccccc2)cc1`?
HttQ103 aggreg: -7%; HTT ATP protect: 10%[10 µM]

How did CCCCc1cc2c(cc1NC(=O)CN1CCCCC1)OCCO2 do in these assays?
HttQ103 aggreg: -5%[9.22 µM]; HTT ATP protect: 13%[10 µM]

Results for O=C(CNC(=O)c1ccc(Br)cc1)NCCc1nc2ccccc2[nH]1 ?
HttQ103 aggreg: 8%; HTT ATP protect: 0%; PNC assembly inh: -5

How did O=C(Cn1cc2c(n1)CCCCC2)N1CCCCC1 do in these assays?
HttQ103 aggreg: 8%; HTT ATP protect: -5%[10 µM]; PNC assembly inh: -119*

Results for CN(C)c1nc(N2CCN(c3ccc(F)cc3)CC2)c(C#N)c(=O)o1 ?
HttQ103 aggreg: 10%; HTT ATP protect: -15%[10 µM]; PNC assembly inh: -7

Results for CCCOc1cccc(OCCSc2nc(C)cc(=O)[nH]2)c1 ?
HttQ103 aggreg: -23%; HTT ATP protect: -20%; PNC assembly inh: -86*

Results for O=C(COC(=O)CC12CC3CC(CC(C3)C1)C2)Nc1ncc(Cl)cc1Cl ?
HttQ103 aggreg: -16%; HTT ATP protect: 0%; PNC assembly inh: -19

Results for COc1ccc(S(=O)(=O)NC(N)=NCCc2ccc(OC)c(OC)c2)cc1C ?
HttQ103 aggreg: -6%; HTT ATP protect: 4%

How did CN(C)c1ccc(-c2ccncc2)cc1 do in these assays?
HttQ103 aggreg: -5%; HTT ATP protect: -8%; PNC assembly inh: -18

How did NC(=S)N=Nc1c(O)n(Cc2ccccc2)c2ccccc12 do in these assays?
HttQ103 aggreg: inconclusive; HTT ATP protect: 16%[10 µM]; PNC assembly inh: -100*

How did O=C(N/N=C/C=C/c1ccccc1[N+](=O)[O-])c1cc(-c2cccnc2)nc2ccccc12 do in these assays?
HttQ103 aggreg: -13%; HTT ATP protect: 16%[10 µM]; PNC assembly inh: -84*

How did Cc1cccc(NC(=O)c2csnn2)n1 do in these assays?
HttQ103 aggreg: 14%; HTT ATP protect: 16%

What do the screens show for `COc1ccc(NC(=O)C(=O)NCCN2CCN(C(=O)c3cccs3)CC2)cc1`?
HttQ103 aggreg: 7%; HTT ATP protect: 20%[10 µM]; PNC assembly inh: 14

How did CCOC(=O)Cc1csc(NC(=O)CCNS(=O)(=O)c2ccc3c(c2)CCC(=O)N3)n1 do in these assays?
HttQ103 aggreg: -12%; HTT ATP protect: 11%; PNC assembly inh: inconclusive

Results for COc1ccccc1CC(=O)Nc1ccc2c(c1)CCC2 ?
HttQ103 aggreg: 1%; HTT ATP protect: 10%[10 µM]; PNC assembly inh: inconclusive

Results for O=C(N/N=C/c1cc(O)ccc1[N+](=O)[O-])c1ccc2c(c1)OCCO2 ?
HttQ103 aggreg: -2%[9.22 µM]; HTT ATP protect: -58%[10 µM]

Results for CNc1nc(CCN2C(=O)c3ccccc3C2=O)cs1 ?
HttQ103 aggreg: 0%; HTT ATP protect: 7%; PNC assembly inh: -5

What do the screens show for `CCOC(=O)c1sc(/N=C/N(C)C)c(C(=O)OCC)c1C`?
HttQ103 aggreg: -6%; HTT ATP protect: -9%; PNC assembly inh: -82*

How did CCOC(=O)C1=C(C)NC(=O)NC1c1cc2c(cc1Br)OCO2 (centres undefined) do in these assays?
HttQ103 aggreg: 4%; HTT ATP protect: -28%[10 µM]; PNC assembly inh: 186

Results for CCn1ncc(NC(=S)Nc2ccc(OC)c(OC)c2)c1C(N)=O ?
HttQ103 aggreg: 7%[9.22 µM]; HTT ATP protect: 9%[10 µM]

Results for CN(c1ccc(OCC(=O)OCC(=O)Nc2ccccc2)cc1)S(=O)(=O)c1cccs1 ?
HttQ103 aggreg: 1.3µM*; HTT ATP protect: -80%[1.9 µM]; PNC assembly inh: 116

What do the screens show for `Cc1ccc(NC(=S)NCCc2c[nH]c3ccccc23)cc1`?
HttQ103 aggreg: 0%; HTT ATP protect: -5%; PNC assembly inh: 6

How did Cc1c(-n2c(SCC(=O)O)nnc2-c2ccccc2Cl)c(=O)n(-c2ccccc2)n1C do in these assays?
HttQ103 aggreg: 9%; HTT ATP protect: 12%; PNC assembly inh: -97*

What do the screens show for `Cc1nc(NC(=O)CSc2nnc(-c3ccccc3)c(-c3ccccc3)n2)c(Cl)cc1Cl`?
HttQ103 aggreg: -26%; HTT ATP protect: 5%[10 µM]; PNC assembly inh: 5

How did COc1ccc(CNC(=O)C(c2cccs2)N(C(=O)c2csnn2)C2CC2)cc1 (centres undefined) do in these assays?
HttQ103 aggreg: -11%; HTT ATP protect: 25µM*; PNC assembly inh: 12

What do the screens show for `Cc1cccc(N(CC(=O)NC2CCCCC2)C(=O)CCC(=O)Nc2ccccn2)c1`?
HttQ103 aggreg: -4%; HTT ATP protect: 4%; PNC assembly inh: -20

How did Cc1ccc(/C=c2\s/c(=C(/C#N)C(=O)N3CCCC3)n(Cc3ccco3)c2=O)s1 do in these assays?
HttQ103 aggreg: 30%; HTT ATP protect: -36%; PNC assembly inh: -90*

How did COc1ccc(OC)c(NC(=O)C2CCN(c3cc(-c4ccccc4)nc4ncnn34)CC2)c1 do in these assays?
HttQ103 aggreg: 11%; HTT ATP protect: -65%; PNC assembly inh: 6

How did CC1(C(=O)OCC(=O)Nc2ccccc2Cl)CC1(Cl)Cl (centres undefined) do in these assays?
HttQ103 aggreg: -3%; HTT ATP protect: 1%

What do the screens show for `N#CC(=C1CCCC1)c1nc(-c2ccccc2)cs1`?
HttQ103 aggreg: -3%; HTT ATP protect: -53%; PNC assembly inh: 74

What do the screens show for `CC(C)C(=O)Nc1cccc(C(=O)Nc2ccccc2C(=O)O)c1`?
HttQ103 aggreg: 16%; HTT ATP protect: -90%; PNC assembly inh: 0

Results for Cc1nc2ccccc2n1CC(=O)NCc1ccccc1 ?
HttQ103 aggreg: inconclusive; HTT ATP protect: -23%[0.074 µM]; PNC assembly inh: -103*

What do the screens show for `CCOC(=O)C1=C(O)C(=O)N(Cc2ccccc2)C1`?
HTT ATP protect: 1%

Results for C(=C/c1ccccc1)/c1ccccc1 ?
HTT ATP protect: -1%

How did O=c1cc(-c2cccc(F)c2)[nH]c2ccccc12 do in these assays?
HttQ103 aggreg: -32%; HTT ATP protect: -293%[96.6 µM]; PNC assembly inh: -91*

Results for O=C(COc1ccccc1-c1ccccc1)N/N=C/c1ccncc1 ?
HttQ103 aggreg: 2%[9.22 µM]; HTT ATP protect: 10%[10 µM]

Results for O=C(O)c1cccc(N2C(=O)C3CC=CCC3C2=O)c1 (centres undefined) ?
HttQ103 aggreg: 20%; HTT ATP protect: 2%[10 µM]; PNC assembly inh: -100*

What do the screens show for `CC1CCN(c2oc(-c3cccc4ccccc34)nc2C#N)CC1`?
HttQ103 aggreg: -31%; HTT ATP protect: 4%[10 µM]; PNC assembly inh: -100*

What do the screens show for `COc1ccc(-c2nc(C(N)=O)c3[nH]c(=O)n(-c4cccc(Cl)c4)c3n2)cc1OC`?
HttQ103 aggreg: inconclusive; HTT ATP protect: 9%[10 µM]; PNC assembly inh: -15
